This note sets out measurements from PubChem BioAssay (NCI).

A short description of experiment [1]: NCI Yeast Anticancer Drug Screen. Data for the rad50 strain (AID 155).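 Also: 0% = growth of vehicle-only cultures of the same strain.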 The conditions noted are these: S. cerevisiae rad50 strain growth inhibition, stronger effect = higher value; at 50.0 µM unless noted. The essentials: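 Vehicle-treated cultures provide the reference for the growth inhibition reported for compound-exposed, repair-deficient yeast.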
The nature of experiment [2]: NCI Yeast Anticancer Drug Screen. Data for the mec2-1 strain (AID 157). The note with it: S. cerevisiae mec2-1 strain, stronger effect = higher value; at 50.0 µM unless noted. The essentials:
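Growth inhibition is read against vehicle-treated controls after compound exposure of the mec2-1 yeast strain, which is defective in DNA damage repair or cell cycle control.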

Experiment [3] is described as follows: NCI Yeast Anticancer Drug Screen. Data for the sgs1 mgt1 strain (AID 161).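 Also: 0% = growth of cultures given vehicle only.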 The conditions noted are these: S. cerevisiae sgs1 mgt1 strain, stronger effect = higher value; at 50.0 µM unless noted. In outline:
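Yeast cells carrying a defined DNA-repair defect were exposed to test compounds. Growth inhibition was measured relative to vehicle-treated controls.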

Experiment [4] in a line: NCI Yeast Anticancer Drug Screen. Data for the cln2 rad14 strain (AID 165).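 Also: 0% = growth equal to vehicle treated cultures.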 The note with it: S. cerevisiae cln2 rad14 strain, stronger effect = higher value; at 50.0 µM unless noted. The essentials: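 Growth inhibition, relative to vehicle-treated controls, is the read-out. The test organism is a yeast strain with defined genetic alterations, cln2 rad14.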
A short description of experiment [5]: NCI Yeast Anticancer Drug Screen. Data for the bub3 strain (AID 167). The note with it: S. cerevisiae bub3 mutant strain, stronger effect = higher value; at 50.0 µM unless noted. The essentials:
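Mutant yeast screening strain plus compound; vehicle-treated cultures serve as the 0% inhibition reference.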

A short description of experiment [6]: NCI Yeast Anticancer Drug Screen. Data for the mlh1 rad18 strain (AID 175). The conditions noted are these: S. cerevisiae mlh1 rad18 strain growth inhibition, stronger effect = higher value; at 50.0 µM unless noted. In outline:
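Cells of a genetically altered yeast strain, deficient in DNA damage repair, were treated with compound. Their growth was then compared with that of vehicle-treated cultures to give inhibition.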

Several values for one entry are separate records, joined by “and”; a condition that tells them apart may be missing. Identical values can stand only once. This is part of a sample that, as a whole, favours compounds with a hit. Of some 79,000 tested, about 15% had one in any assay. Values without a mark were called inactive. Activity calls are given as the source filed them. Rule as the data show it: active = growth inhibition above about 70%; inactive = the rest.

As to `CCCCNC(=O)c1cc(=O)[nH]c(=O)[nH]1`, the growth inhibition in experiment [1] is 1.5%; in experiment [2], -6.55%; in experiment [3], 6.6%; in experiment [4], 5.6%; in experiment [5], -16.1%; in experiment [6], 20.1%.

In the case of `O=C(CCC(=O)Nc1ccccc1C(F)(F)F)N/N=C1\C(=N\NC(=O)CCC(=O)Nc2ccccc2C(F)(F)F)C(c2ccc3c(c2)OCO3)Oc2ccccc21` (configuration not stated), the growth inhibition in experiment [1] was 19.4%; in experiment [2] it was 3.4%; in experiment [3], 1.15%; in experiment [4], -11%; in experiment [5] it was -5.05%; in experiment [6], 4.55%.

Take `O=C1NC(N/N=C\C(O)C(O)C(O)C(O)CO)=N/C1=C/c1ccc(Cl)cc1` (configuration not stated): the growth inhibition in experiment [1] is 28.1% and 32%; in experiment [2], 8.95% and 15.7%; in experiment [3], 1.45% and 10.8%; in experiment [4], -0.6% and 13.4%; in experiment [5] it was -0.2% and 6.45%; in experiment [6], 10.6% and 9.2%.

As for `Cc1nc2c3c(ccc2[nH]c1=O)C(=O)c1ccccc1C3=O`, the growth inhibition in experiment [1] is 19.4%; in experiment [2], 11.6%; in experiment [3] it was 17.7%; in experiment [4] it was 16.9%; in experiment [5], 13.9%; in experiment [6], 38.2%.

As for `COc1ccc2nc3cc([N+](=O)[O-])ccc3c(NCCCN(C)C)c2c1`, the growth inhibition in experiment [1] is 7.05%; in experiment [2], -1.9%; in experiment [3], 45.4%; in experiment [4], 20.9%; in experiment [5], 8.25%; in experiment [6], 5.4%.

`C/C(=N\O)C(=O)c1ccc(C)cc1`: the growth inhibition in experiment [1] is -0.05%; in experiment [2], -12.7%; in experiment [3] it was 2.2%; in experiment [4], -30.6%; in experiment [5] it was -22.7%; in experiment [6], -8.7%.

For the molecule `CC(Oc1ccc(OCC2CCCCC2)cc1)C(=O)N(CCO)CCO` (configuration not stated), the growth inhibition in experiment [1] was 21.2%; in experiment [2], -19.9%; in experiment [3], 25.6%; in experiment [4], 11.9%; in experiment [5] it was -43.4%; in experiment [6], 6.65%.

As for `CCCCS(=O)/C=C\S(=O)CCCC` (configuration not stated), the growth inhibition in experiment [1] is -7%; in experiment [2] it was 6.3%; in experiment [3], 4.75%; in experiment [4] it was -16.2%; in experiment [5], 8.55%; in experiment [6] it was 1.6%.

For the molecule `CNC(=O)C(C(=O)NC)c1ccccc1`, the growth inhibition in experiment [1] is 8.05%; in experiment [2], -4.65%; in experiment [3] it was -1.15%; in experiment [4], -18.5%; in experiment [5], -2.9%; in experiment [6], 10.8%.

In the case of `COc1ccc(C(=O)c2ccc(Br)s2)cc1`, the growth inhibition was 5.9% in experiment [1]; -6.65% in experiment [2]; 12.8% in experiment [3]; -14.4% in experiment [4]; 13.8% in experiment [5]; 33% in experiment [6].

Regarding `O=c1cc(Cl)c(=O)n(-c2ccccc2)[nH]1`, the growth inhibition in experiment [1] was 3.5%; in experiment [2], -4.75%; in experiment [3], -3.25%; in experiment [4] it was -14.6%; in experiment [5], 0.9%; in experiment [6] it was 2.7%.

As to `C1CSCCSCCS1`, the growth inhibition in experiment [1] was 11.6%; in experiment [2] it was 0.9%; in experiment [3], 20.1%; in experiment [4] it was 4.85%; in experiment [5], 28%; in experiment [6], -4.9%.

Consider `Nc1ncnc2c1ccn2COCCO`, for which the growth inhibition in experiment [1] is -8.25%; in experiment [2] it was 1.55%; in experiment [3], 4.7%; in experiment [4] it was -43.9%; in experiment [5], -12.5%; in experiment [6] it was -3.9%.

With `CCN(CC)CCC(=O)c1ccccc1`, the growth inhibition in experiment [1] was -7.5%; in experiment [2], -4.25%; in experiment [3], -8.45%; in experiment [4], -7.25%; in experiment [5], -20.1%; in experiment [6], -7.85%.

As to `NC(CCn1cnc2c(=O)[nH]cnc21)C(=O)O` (configuration not stated), the growth inhibition is 4.1% in experiment [1]; 10.3% in experiment [2]; 6.7% in experiment [3]; -31.6% in experiment [4]; -12.8% in experiment [5]; -11.7% in experiment [6].

On to `CN(C)c1ccc(O[Si](Oc2ccc(N(C)C)cc2)(Oc2ccc(N(C)C)cc2)Oc2ccc(N(C)C)cc2)cc1`, for which the growth inhibition was 27.6% in experiment [1]; 37.2% in experiment [2]; 25.8% in experiment [3]; 29.4% in experiment [4]; 14.3% in experiment [5]; 43.8% in experiment [6].

Consider `COC(=O)C(=O)C(C(=O)C(=O)Nc1cccc(C(C)=O)c1)c1nc2ccccc2[nH]c1=O` (configuration not stated), for which the growth inhibition in experiment [1] is 2.7%; in experiment [2], -9.45%; in experiment [3] it was 2.15%; in experiment [4], 14.2%; in experiment [5], -18.9%; in experiment [6] it was 3.5%.

Take `CC(C)OC(=O)c1ccc(CCC2=CC(=O)C(Br)=CC2=O)cc1`: the growth inhibition in experiment [1] was 50.7%; in experiment [2] it was 62.4%; in experiment [3] it was 65.5%; in experiment [4] it was 56%; in experiment [5], 51%; in experiment [6], 90% (active).

As for `COc1cc(/C=C/C(=O)O)ccc1O`, the growth inhibition in experiment [1] was -6.1%; in experiment [2], -17.1%; in experiment [3], 16.1%; in experiment [4] it was -48%; in experiment [5] it was -12.3%; in experiment [6], 17.6%.

In the case of `N/N=C1\C(=O)N(C2CCCCCC2)C(=O)C1C(=O)NC1CCCCCC1` (configuration not stated), the growth inhibition in experiment [1] is -13.3%; in experiment [2], -32.6%; in experiment [3], -7.2%; in experiment [4] it was -68.7%; in experiment [5] it was -18.8%; in experiment [6], -26.2%.

As to `CC1=CC(C)(C)[C@H]2O[C@@]3(O)C[C@]4(C)[C@H]5C[C@@](C(C)C)(O[C@H]4c4ccoc4)O[C@H]4[C@]5(C3)O[C@@]1(O)[C@]24O`, the growth inhibition in experiment [1] is 5.2%; in experiment [2] it was 0.45%; in experiment [3], -11.9%; in experiment [4], -14.8%; in experiment [5] it was -13.4%; in experiment [6], -3.5%.

Take `O=C1COC(c2ccccc2O)=NN1Cc1ccccc1`: the growth inhibition is -14.6% in experiment [1]; -0.3% in experiment [2]; -5.3% in experiment [3]; -4.75% in experiment [4]; -8.6% in experiment [5]; -1.1% in experiment [6].
